Experiment [1] has as its system Human papillomavirus type 1a protein E7 (residues 44-93). Nature of the experiment: small molecules binding HPV E7 44-93 – biochemical, small-molecule microarray, residues 44-93, 635 nm fluorescence, primary screen (AID 1108).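 Further: E7 fragment applied at 1 µg/mL in TBST for 1 h at 4 C; score combines spot fluorescence with its signal to noise ratio.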 The settings on record: fluorescence 635 nm, higher = more signal.
Experiment [2] in a line: hepatitis C replication reporter changes, two-sided – Huh7 cells, luciferase reporter, HCV replication inhibitor project, primary screen (AID 1109).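 Further: huh7 hepatoma cells harbouring a luciferase neomycin HCV replicon reporter; luciferase luminescence as measure of HCV replicon replication; test concentration not given here.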 The settings on record: Huh7 HCV replicon luciferase reporter, 48 h; higher = more signal.
Experiment [3] has as its target Left-right determination factor 2 (Homo sapiens) (UniProt O00292). Nature of the experiment: small molecules binding LEFTY2 protein – biochemical, small-molecule microarray, 635 nm fluorescence scan, primary screen (AID 1110). The settings on record: higher = more signal.
Experiment [4] has as its target Calmodulin-1 (Homo sapiens) (UniProt P0DP23). In words: small molecules binding calmodulin-1 with EGTA – biochemical, small-molecule microarray, Cy5-labelled CALM1, profiling panel (AID 1111).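 Further: labelled calmodulin applied in Tris saline Tween buffer holding calcium plus EGTA and DTT.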 The settings on record: Cy5-CALM1 binding fluorescence, higher = more signal.
Experiment [5] shares this target. In words: small molecules binding Ca-loaded calmodulin-1 – biochemical, small-molecule microarray, Cy5-labelled CALM1, plus calcium, artefact control for SMM control-protein annotation, profiling panel (AID 1112).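 Further: score merges spot fluorescence with signal to noise from triplicate slides.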 The following applies: Cy5-CALM1 binding fluorescence, higher = more signal.
Experiment [6] in a line: probe aWnt5a binding to arrayed compounds – biochemical, biotinylated probe, 635/667 nm fluorescence, primary screen (AID 1113).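 Further: score merges 667 nm fluorescence intensity with signal-to-noise per printed feature.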 The settings on record: small-molecule microarray, higher = more signal.
Experiment [7] in a line: probe aShh binding to arrayed compounds – biochemical, biotinylated probe, 635/667 nm fluorescence, primary screen (AID 1114).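 Further: probe is biotin-labelled aShh protein from a stem cell growth factor screen; measures binding of labelled protein to compounds printed on the slide; score merges feature fluorescence at 667 nm with signal-to-noise.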 The settings on record: small-molecule microarray, higher = more signal.
Experiment [8] is described as follows: probe aNog binding to arrayed compounds – biochemical, biotinylated probe, 635/667 nm fluorescence, primary screen (AID 1115).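 Further: probe is biotinylated aNog protein used at 0.15 µg/mL for 1 h at 4 C; z-score combines 667 nm fluorescence of each spot with its signal to noise.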 The following applies: small-molecule microarray, higher = more signal.
The target in experiment [9] is Torsin-1A-interacting protein 1 (Homo sapiens) (UniProt Q5JTV8). Nature of the experiment: compound microarray binding of lysate hLAP1 – cell lysate, small-molecule microarray, COS7 lysate, 635/667 nm fluorescence, primary screen (AID 1116). The settings on record: 635 nm fluorescence, higher = more signal.
Chain of Torsin-1A-interacting protein 1 (Homo sapiens) (Q5JTV8 whole entry, looked up): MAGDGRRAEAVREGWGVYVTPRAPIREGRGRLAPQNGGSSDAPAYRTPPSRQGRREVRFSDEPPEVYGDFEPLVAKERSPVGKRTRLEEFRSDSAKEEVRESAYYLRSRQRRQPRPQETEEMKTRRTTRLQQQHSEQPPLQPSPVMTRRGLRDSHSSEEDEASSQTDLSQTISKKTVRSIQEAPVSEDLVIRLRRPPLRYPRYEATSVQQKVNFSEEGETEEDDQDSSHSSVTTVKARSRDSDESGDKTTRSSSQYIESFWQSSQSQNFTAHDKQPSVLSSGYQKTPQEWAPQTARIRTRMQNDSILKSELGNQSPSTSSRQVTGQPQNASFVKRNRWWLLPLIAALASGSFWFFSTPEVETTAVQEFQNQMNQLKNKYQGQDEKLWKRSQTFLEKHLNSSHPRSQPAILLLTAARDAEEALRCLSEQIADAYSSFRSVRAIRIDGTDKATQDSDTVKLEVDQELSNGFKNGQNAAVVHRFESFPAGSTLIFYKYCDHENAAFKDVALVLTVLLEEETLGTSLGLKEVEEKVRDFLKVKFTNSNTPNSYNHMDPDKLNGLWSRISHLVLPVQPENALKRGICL
In experiment [10] the target is Alpha-bungarotoxin (Bungarus multicinctus) (UniProt P60615). In words: compounds binding labelled alpha-BTX control protein – biochemical, small-molecule microarray, Alexa647 label, 635/667 nm fluorescence, artefact control for SMM control protein annotation, profiling panel (AID 1117). The settings on record: alpha-BTX-A647 binding fluorescence, higher = more signal.
Chain of Alpha-bungarotoxin (Bungarus multicinctus) (P60615 whole entry, looked up): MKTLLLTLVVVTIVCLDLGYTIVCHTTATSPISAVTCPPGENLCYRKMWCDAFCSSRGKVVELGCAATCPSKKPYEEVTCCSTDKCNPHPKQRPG

This note sets out measurements from PubChem BioAssay.

Chain of Left-right determination factor 2 (Homo sapiens) (O00292 whole entry, looked up): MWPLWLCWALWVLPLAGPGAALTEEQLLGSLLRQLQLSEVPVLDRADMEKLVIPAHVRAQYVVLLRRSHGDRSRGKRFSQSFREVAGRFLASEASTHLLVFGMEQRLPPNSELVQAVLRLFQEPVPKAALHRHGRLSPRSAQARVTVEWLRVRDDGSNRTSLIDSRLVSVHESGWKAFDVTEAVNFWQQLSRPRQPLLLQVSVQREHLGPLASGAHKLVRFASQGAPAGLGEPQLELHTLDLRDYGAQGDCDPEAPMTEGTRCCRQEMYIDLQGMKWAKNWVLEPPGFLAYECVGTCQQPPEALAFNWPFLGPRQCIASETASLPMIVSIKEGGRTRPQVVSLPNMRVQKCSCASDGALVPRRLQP

Take `CC(C)N1C(=O)c2ccccc2[C@@H](C(=O)NC2CC2)[C@@H]1c1ccc(CO)cc1`: the composite z-score was -0.142 in experiment [1]; 0.415 in experiment [3]; 1.01 in experiment [4]; 0.343 in [5]; -0.0236 in [6]; -0.282 in experiment [7]. The composite z-score in [8] is -0.288; in experiment [9] it was 0.997; in experiment [10], 0.654. In experiment [2], this molecule displayed a z-score of 0.0045.

In the case of `O=C(NCC(F)(F)F)[C@@H]1c2ccccc2C(=O)N(Cc2cc(F)cc(C(F)(F)F)c2)[C@H]1c1ccc(CO)cc1`, the composite z-score in [1] is 0.463; in experiment [3], -1.53; in experiment [4], 0.152; in [5], 0.712; in [6] it was -0.096; in experiment [7], -0.0709. In addition, the results for the composite z-score in experiment [8], in [9] and in experiment [10] were -0.074, -0.468 and -0.758, respectively. Also, the z-score in [2] is -0.661.

`COC(=O)[C@@]1(Cc2ccc(F)cc2)[C@H]2c3cc(C(=O)N4CCCC4)n(CCN4CNCC4=O)c3C[C@H]2CN1C(=O)c1ccccc1`: the composite z-score in experiment [1] is 1.44; in experiment [3], -1; in [4], -0.606; in experiment [5], -0.234; in experiment [6], 0.307; in experiment [7], 0.151. The composite z-score is -0.158 in experiment [8], 2.1 in experiment [9] and 1.07 in experiment [10]. For the same molecule, the z-score in experiment [2] is -1.8.

On to `COC(=O)[C@@]1(Cc2ccc(OC)cc2)[C@H]2c3cc(C(=O)N(C)C)n(C[C@H](O)CO)c3C[C@H]2CN1C(=O)c1ccccc1`, for which the composite z-score in experiment [1] was -1.21; in experiment [3] it was -0.415; in [4], 2.33; in [5] it was 1.32; in [6] it was 0.108; in experiment [7] it was 0.86. Further, the values for the composite z-score in [8], in experiment [9] and in experiment [10] were 2.14, 2.07 and 1.15, respectively. The same molecule returned a z-score in experiment [2] of -0.966.

Take `COc1ccc(C(O)C2C=CC3C(=O)N(c4ccccc4)C(=O)C3N2Nc2ccc([N+](=O)[O-])cc2)cc1` (stereo not given): the composite z-score in experiment [1] is 0.487; in [3], -0.425; in experiment [4], 1.45; in experiment [5], 0.622; in experiment [6], 0.315; in experiment [7], 0.109. Further, the composite z-score in experiment [8] was -0.064; in experiment [9], 1.66; in experiment [10] it was 1.32. For the same molecule, in experiment [2], the z-score was -0.925.

Take `CN1C(=O)C2C=CC(C(O)COCc3ccccc3)N(N(c3ccccc3)c3ccccc3)C2C1=O` (stereo not given): the composite z-score in [1] is 1.31; in experiment [3], -0.142; in experiment [4], 1.41; in [5], 0.667; in experiment [6] it was 0.0915; in [7] it was 0.204. The composite z-score in experiment [8] was 0.773; in experiment [9], 0.454; in experiment [10] it was 0.458. Also, the z-score in experiment [2] is -1.4.

As for `C=C(/C(=C/C[C@@H](OC(C)=O)c1cccc(OCCO)c1)c1cc(C(=O)OC)ccc1OC)C(C)C`, the composite z-score in [1] is 0.522; in experiment [3] it was 0.256; in [4] it was -0.343; in [5], -0.563; in experiment [6], -0.221; in experiment [7] it was -0.221. Besides, the composite z-score in experiment [8] is -0.223; in experiment [9] it was 0.189; in experiment [10], 0.215. In [2], this molecule showed a z-score of -1.53.

Turning to `COC(=O)[C@@]1(Cc2ccccc2)[C@H]2c3cc(C(=O)N(C)C)n(Cc4c(CO)[nH]cc(C)c4=O)c3C[C@H]2CN1C(=O)c1ccccc1`, the composite z-score in experiment [1] was -0.0355; in [3], -0.0086; in experiment [4] it was 0.278; in [5], 0.0907; in experiment [6], 0.108; in [7] it was 0.061. The composite z-score in [8] worked out at 1.05; in [9] it was 0.37; in experiment [10] it was 0.218. Also, the z-score in [2] is -0.898.

With `CC[C@H]1C2=C3C(CC[C@H]4C(OCc5ccc(F)cc5C(F)(F)F)OC[C@](C)([C@@H]34)N(C(=O)OC(C)(C)C)C2)C(COC)C1COC` (stereo not given in full), the composite z-score is 0.732 in experiment [1]; -0.696 in experiment [3]; 0.914 in experiment [4]; 0.771 in experiment [5]; 0.0768 in experiment [6]; -0.214 in experiment [7]. In addition, the values for the composite z-score in [8], in experiment [9] and in experiment [10] were 1.33, -0.0575 and 0.0915, respectively. In experiment [2], this molecule showed a z-score of -0.25.

With `COC1OC[C@]2(C)[C@H]3C4=C(CN2C(=O)OC(C)(C)C)[C@H](C)C(CO)C(CO)C4CC[C@@H]13` (stereo not given in full), the composite z-score is 1.22 in experiment [1]; -0.134 in experiment [3]; 2.62 in experiment [4]; 1.39 in experiment [5]; -0.0007 in experiment [6]; 0.605 in experiment [7]. Besides, the composite z-score came out at 1.04 in experiment [8], 2.14 in experiment [9] and 2.39 in experiment [10]. For the same molecule, the z-score in [2] was -1.3.

As for `CCCCO[C@H]1C[C@H]2C(I)=C[C@@H]1C(=O)[C@]21CO1`, the composite z-score was -0.977 in experiment [1]; 0.312 in [3]; -0.331 in experiment [4]; -0.502 in experiment [5]; -0.0735 in [6]; -0.0866 in experiment [7]. In addition, the values for the composite z-score in experiment [8], in experiment [9] and in experiment [10] were 0.0327, -0.243 and -0.0708, respectively. In [2], this molecule returned a z-score of -2.7.

Turning to `COC(=O)CCCCCCC(=O)Nc1ccc(NC(=O)CCCC[P+](c2ccccc2)(c2ccccc2)c2ccccc2)cc1`, the composite z-score in experiment [1] was -0.0924; in experiment [3], 0.749; in experiment [4] it was -0.0302; in [5], -0.516; in [6], -0.0751; in [7], -0.147. Further, the composite z-score in [8] was -0.209; in experiment [9], 0.533; in [10], -0.573. The z-score in experiment [2] turned out to be 0.319.

Take `[N-]=[N+]=Nc1ccccc1[C@H]1OC(c2ccc(OCCCO)cc2)=N[C@@]1(Cc1ccccc1)C(=O)N1CCCCC1`: the composite z-score in experiment [1] was found to be 1.45; in [3], 0.346; in experiment [4], 1.53; in experiment [5], 0.735; in experiment [6], 0.299; in experiment [7], 0.204. Moreover, the values for the composite z-score in experiment [8], in experiment [9] and in experiment [10] were 1.28, 2.12 and 1.53, respectively. Besides, in experiment [2], the z-score is -2.13.

`COC(=O)[C@@]1(Cc2ccc(OC)cc2)[C@H]2c3cc(C(=O)N4CCCC4)n(Cc4c(-c5ccccc5)noc4C)c3C[C@H]2CN1C(=O)c1ccccc1`: the composite z-score was 1.41 in experiment [1]; -0.181 in experiment [3]; 1.5 in experiment [4]; 0.716 in [5]; 0.42 in experiment [6]; 0.268 in experiment [7]. Moreover, the composite z-score turned out to be 1.85 in experiment [8], 0.764 in experiment [9] and 0.818 in experiment [10]. The z-score in experiment [2] was -2.21.

With `C=CCN1C(=O)[C@@]2(CCS(=O)(=O)c3ccccc3)N=C(c3ccc(OCCCO)cc3)O[C@H]2c2ccccc21`, the composite z-score in experiment [1] is 1.42; in [3], 0.876; in experiment [4], 1.94; in [5], -0.313; in experiment [6], 0.0215; in experiment [7], -0.304. In addition, the composite z-score in experiment [8] is 0.906; in [9] it was 0.791; in [10], 1.22. Further, in experiment [2], the z-score is -1.97.

In the case of `COCCCNC(=O)[C@@]1(Cc2ccccc2N=[N+]=[N-])COC(c2ccc(OCCCO)cc2)=N1`, the composite z-score in [1] came to 1.44; in experiment [3], 0.185; in experiment [4] it was 1.43; in [5] it was 0.414; in [6] it was 0.0165; in experiment [7], 0.284. The results for the composite z-score in [8], in experiment [9] and in experiment [10] were 0.747, 2 and 2.18, respectively. The same molecule registered a z-score in experiment [2] of -0.899.

Take `CCCC[C@@H]1C[C@H]1[C@@H](NC(=O)c1cccs1)c1ccc(C(F)(F)F)cc1`: the composite z-score was -0.47 in experiment [1]; -0.45 in experiment [3]; -0.501 in [4]; -1.05 in [5]; -0.0334 in experiment [6]; 0.214 in experiment [7]. Also, the composite z-score in experiment [8] was 0.277; in [9], -0.515; in experiment [10] it was 0.237. The z-score in experiment [2] is -0.152.
